Measured values reported in PubChem BioAssay (NCATS).
A number with no mark means an inactive call. Results filed as inconclusive are left out. The source made the active and inactive calls. Unless noted, the call rests on the fitted dose curve; in most records, active means well fitted curve in either direction with a large enough effect (not every such curve was filed as active); inconclusive means small, poorly fitted or top-dose-only effect, or another doubt; inactive means flat fitted curve, though single readings scatter.

Experiments:
[1] = biological target: Lysosomal acid glucosylceramidase (Homo sapiens) (UniProt P04062); experiment: Glucocerebrosidase-p2 (AID 348; in the data active means potency below about 10 µM; further: potency means the concentration at half of the fitted maximal effect); conditions: purified GBA, blue fluorogenic substrate, 40 min
Summary of the method: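 Normal human glucocerebrosidase (0.2 nM) with blue fluorogenic substrate (80 uM final) in citrate/phosphate pH 5.9 with 10mM sodium taurocholate, 0.01% tween-20; 40 min RT, NaOH/glycine stop; fluorescence Ex 365/Em 440; AC50 from a titration from 0.6 nM upwards.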

[2] = AP1 Signaling Pathway (AID 357); conditions: ME-180 AP-1-bla reporter, EGF-induced, beta-lactamase ratio, 5 h; at 7.69 µM (top of the series) unless noted;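 further: ME-180 reporter cells stimulated with EGF at its EC50 level; on the % scale 0 is the no-effect control and ±100 the full control effect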
Summary of the method: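 Beta-lactamase reporter under AP-1 response element, ME-180 background. Stimulus: EC50 EGF. Compound exposure 5 h, 37 °C. Detection: CCF4, 2.5 h RT, 460/530 nm. Values: AC50 from titration.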

[3] = NFAT Signaling Pathway (AID 444); conditions: Jurkat NFAT-bla M1, carbachol, beta-lactamase ratio, 5 h; at 7.69 µM (top of the series) unless noted;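 further: carbachol stimulus at about its EC50 of 1 µM final; on the % scale 0 is the no-effect control and ±100 the full control effect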
Summary of the method: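 Read-out: CCF4 FRET ratio (460 nm/530 nm) after 1 h RT dye loading, used for %activity and AC50 from titration series. Cells: Jurkat NFAT-β-lactamase/M1 line, treated with compound plus 1 uM carbachol for 5 h, 37 °C.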

[4] = Stat Signaling Pathway (AID 446); conditions: ME-180 SIE beta-lactamase reporter, IL-6 stimulated, 5 h; at 7.69 µM (top of the series) unless noted;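 further: ME-180 cervical cancer cells given 40 pM IL-6 alongside compound; SIE-controlled beta-lactamase reporter measured as 460/530 nm FRET emission ratio; on the % scale 0 is the no-effect control and ±100 the full control effect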
Summary of the method: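 Compound effects on IL-6-induced STAT reporter activity were measured in ME-180 cells. After overnight culture, cells were co-treated with 40 pM IL-6 for 5 hrs before beta-lactamase substrate loading at room temperature.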

[5] = biological target: Glucocorticoid receptor (Homo sapiens) (UniProt P04150); experiment: GR-GFP Redistribution (AID 450;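 active means compounds whose dose series gives a full or clear partial fitted curve of increased nuclear translocation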; further: potency means the concentration at half of the fitted maximal effect); conditions: U2OS GR-GFP nuclear translocation, laser cytometry, 2 h
[6] = biological target: Glucocorticoid receptor (Homo sapiens) (UniProt P04150); experiment: GR-EFC Redistribution (AID 451; calls by dose curve; further: potency means the concentration at half of the fitted maximal effect); conditions: CHO-K1 GR-EFC translocation, beta-gal luminescence, 2 h
Summary of the method: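 Translocation of GR-ED fusion to nuclear EA restores b-gal, read by luminescence after 1 h room-temperature detection. Engineered CHO-K1 biosensor cells, 1,000/well, exposed 2 h at 37 C to titrations up to 46 uM final.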

[7] = biological target: 3',5'-cyclic-AMP phosphodiesterase 4B (Homo sapiens) (UniProt Q07343); experiment: qHTS Assay for Inhibitors of PDE-IV (AID 607; active means well fitted activation curve with a large enough effect in the main read-out, with a control signal flat, not every such curve was filed as active; further: % of control where 0% means no effect); conditions: HEK293 ACTOne CNG channel cells, membrane potential fluorescence; series mostly up to 22.9 µM
Summary of the method: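 ACTOne HEK293 cells carry a modified cAMP-gated CNG channel and express endogenous PDE4; plated 1000 cells/well, compounds up to 22.9 uM final. Membrane-potential dye fluorescence (ex 535/em 590) was read; parental cells received 10 uM forskolin + 100 uM RO 20-1724.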

[8] = biological target: Mitogen-activated protein kinase 10 (Mus musculus) (UniProt Q61831); experiment: JNK3 AlphaScreen Assay (AID 530); conditions: JNK3 lysate, c-Jun phosphorylation; series mostly up to 11.4 µM;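 further: kinase came from lysate of stimulated human HepG2 cells; signal reports phosphorylation of biotinylated GST-cJun 1-79 at Ser73 with 10 µM ATP; on the % scale 0 is the no-effect control and ±100 the full control effect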
Summary of the method: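 qHTS titrations with 15 min compound pre-incubation before adding ATP (10 uM final). Read-out: AlphaScreen of Ser73-phosphorylated biotin-GST-cJun using HepG2 lysate JNK3 activated by IL-1β and TNFα.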

[9] = qHTS Assay for Identification of Small Molecule Agonists for Hypoxia Response Element Signaling Pathway (AID 914; active means well fitted activation curve with a large enough effect in the signal ratio, with a control signal flat, not every such curve was filed as active; the % refers to the signal ratio; further: % of control where 0% means no effect); conditions: ME-180 (cervical carcinoma) HRE-bla reporter, beta-lactamase ratio, CoCl2, 17 h; activation: hits give high values
Summary of the method: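 HRE-bla ME-180 assay for agonist-like enhancement of an EC50 CoCl2 stimulus: 17 h at 37 degrees Celsius, CCF4 for 2.5 h, ratiometric 460/530 nm signal converted to %Activity and fitted to AC50.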

[10] = biological target: Cytochrome P450 2C9 (Homo sapiens) (UniProt P11712); experiment: qHTS Assay for Inhibitors and Substrates of Cytochrome P450 2C9 (AID 883; active means well fitted curve in the direction sought with a large enough effect; an effect the other way counts as inactive or inconclusive; further: on the % scale 0 is the no-effect control and ±100 the full control effect; nearly all actives have a fitted effect of over 60% in size); conditions: recombinant CYP2C9, luciferin-H luminescence, 60 min; series mostly up to 11.4 µM
Summary of the method: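 Inhibition of CYP2C9 is scored as loss of luminescence, with 57uM sulphaphenazole defining 100% inhibition. Substrate Luciferin-H is used at 100uM, equal to its KM; enzyme at 10nM in 25mM KPO4, 60 min at 37C with NADPH regeneration.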

[11] = biological target: Cytochrome P450 3A4 (Homo sapiens) (UniProt P08684); experiment: qHTS Assay for Inhibitors and Substrates of Cytochrome P450 3A4 (AID 884; active means well fitted curve in the direction sought with a large enough effect; an effect the other way counts as inactive or inconclusive; further: potency means the concentration at half of the fitted maximal effect; nearly all actives have a fitted effect of over 50% in size); conditions: recombinant CYP3A4, Luciferin-PPXE luminescence; series mostly up to 57.1 µM
Summary of the method: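 Luminescent readout of luciferin produced by CYP3A4 (20 nM) dealkylation of Luciferin-PPXE, 25 uM (its KM). NADPH-driven reaction ran 60 min at RT after 10 min compound preincubation; data scaled to 57 uM ketoconazole as 100% inhibition.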

[12] = Confirmation and Secondary Assay for Modulators of Hemoglobin Beta Chain Splicing at IVS2 654 locus (AID 910; active means well fitted curve in the direction sought with a large enough effect; an effect the other way counts as inactive or inconclusive;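 further: HeLa cells stably carrying EGFP split by mutant beta-globin IVS2-654 intron; per-well total GFP intensity by laser scanning cytometry after 2-day treatment; % of control where 0% means no effect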); conditions: HeLa EGFP-654 splicing reporter, GFP fluorescence, 48 h; series mostly up to 38.3 µM
Summary of the method: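 Readout: per-well total peak green fluorescence (488 nm ex, 500–520 nm em) from objects 5–250 µm, reflecting correct splicing of an EGFP-654 reporter. Compounds were applied for 2 days at 37 °C to overnight-plated HeLa EGFP-654 cells; controls were DMSO and 500 nM IVS2-654 PNA.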

[13] = Confirmation and Secondary Assay for Modulators of Hemoglobin Beta Chain Splicing at IVS2 705 locus (AID 930; active means well fitted curve in the direction sought with a large enough effect; an effect the other way counts as inactive or inconclusive;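 further: HeLa cells stably expressing the EGFP-705 splicing reporter; GFP fluorescence per well restored by corrected splicing of the IVS2-705 intron in EGFP; % of control where 0% means no effect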); conditions: HeLa EGFP-705 splicing reporter, GFP fluorescence, 48 h; series mostly up to 38.3 µM
Summary of the method: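 HeLa IVS2-705 EGFP reporter cells, 500/well, compound 2 d at 37C; correct splicing yields fluorescent EGFP. Control: 500 nM antisense PNA. Read-out: total peak GFP intensity.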

Chain of Lysosomal acid glucosylceramidase (Homo sapiens) (P04062 whole entry, looked up): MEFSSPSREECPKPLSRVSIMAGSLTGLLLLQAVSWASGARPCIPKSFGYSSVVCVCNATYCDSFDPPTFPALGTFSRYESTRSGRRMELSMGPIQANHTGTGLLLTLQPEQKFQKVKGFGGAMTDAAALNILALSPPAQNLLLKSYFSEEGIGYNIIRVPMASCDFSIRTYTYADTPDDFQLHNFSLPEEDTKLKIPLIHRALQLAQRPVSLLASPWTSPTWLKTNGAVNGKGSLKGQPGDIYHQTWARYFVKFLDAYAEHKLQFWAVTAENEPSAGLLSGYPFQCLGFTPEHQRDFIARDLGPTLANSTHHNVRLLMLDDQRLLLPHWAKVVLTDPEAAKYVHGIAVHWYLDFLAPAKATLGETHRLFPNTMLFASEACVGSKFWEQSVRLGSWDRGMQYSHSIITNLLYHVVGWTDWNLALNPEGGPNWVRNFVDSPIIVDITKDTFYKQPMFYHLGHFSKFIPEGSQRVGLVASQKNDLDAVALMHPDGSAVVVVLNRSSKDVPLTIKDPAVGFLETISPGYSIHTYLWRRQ
Chain of 3',5'-cyclic-AMP phosphodiesterase 4B (Homo sapiens) (Q07343 whole entry, looked up): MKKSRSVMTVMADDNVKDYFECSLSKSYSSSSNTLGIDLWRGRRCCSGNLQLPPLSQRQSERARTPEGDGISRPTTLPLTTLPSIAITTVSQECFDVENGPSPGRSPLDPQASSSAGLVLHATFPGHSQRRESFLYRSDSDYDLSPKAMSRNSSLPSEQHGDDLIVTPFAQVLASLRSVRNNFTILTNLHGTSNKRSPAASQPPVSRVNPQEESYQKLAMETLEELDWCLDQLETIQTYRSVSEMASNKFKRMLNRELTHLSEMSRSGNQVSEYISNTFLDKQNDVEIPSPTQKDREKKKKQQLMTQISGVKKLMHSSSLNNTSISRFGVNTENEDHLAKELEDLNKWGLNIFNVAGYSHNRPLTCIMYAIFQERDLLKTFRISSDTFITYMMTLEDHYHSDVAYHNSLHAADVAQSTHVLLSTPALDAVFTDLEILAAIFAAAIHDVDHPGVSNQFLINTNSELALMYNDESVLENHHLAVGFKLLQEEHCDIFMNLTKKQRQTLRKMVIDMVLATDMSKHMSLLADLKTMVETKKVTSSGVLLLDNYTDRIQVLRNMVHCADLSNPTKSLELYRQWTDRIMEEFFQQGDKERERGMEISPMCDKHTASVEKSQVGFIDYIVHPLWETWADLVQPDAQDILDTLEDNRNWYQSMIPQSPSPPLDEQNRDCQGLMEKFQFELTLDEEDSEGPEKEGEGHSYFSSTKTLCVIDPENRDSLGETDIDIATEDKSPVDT
Chain of Glucocorticoid receptor (Homo sapiens) (P04150 whole entry, looked up, the tested form may be a part): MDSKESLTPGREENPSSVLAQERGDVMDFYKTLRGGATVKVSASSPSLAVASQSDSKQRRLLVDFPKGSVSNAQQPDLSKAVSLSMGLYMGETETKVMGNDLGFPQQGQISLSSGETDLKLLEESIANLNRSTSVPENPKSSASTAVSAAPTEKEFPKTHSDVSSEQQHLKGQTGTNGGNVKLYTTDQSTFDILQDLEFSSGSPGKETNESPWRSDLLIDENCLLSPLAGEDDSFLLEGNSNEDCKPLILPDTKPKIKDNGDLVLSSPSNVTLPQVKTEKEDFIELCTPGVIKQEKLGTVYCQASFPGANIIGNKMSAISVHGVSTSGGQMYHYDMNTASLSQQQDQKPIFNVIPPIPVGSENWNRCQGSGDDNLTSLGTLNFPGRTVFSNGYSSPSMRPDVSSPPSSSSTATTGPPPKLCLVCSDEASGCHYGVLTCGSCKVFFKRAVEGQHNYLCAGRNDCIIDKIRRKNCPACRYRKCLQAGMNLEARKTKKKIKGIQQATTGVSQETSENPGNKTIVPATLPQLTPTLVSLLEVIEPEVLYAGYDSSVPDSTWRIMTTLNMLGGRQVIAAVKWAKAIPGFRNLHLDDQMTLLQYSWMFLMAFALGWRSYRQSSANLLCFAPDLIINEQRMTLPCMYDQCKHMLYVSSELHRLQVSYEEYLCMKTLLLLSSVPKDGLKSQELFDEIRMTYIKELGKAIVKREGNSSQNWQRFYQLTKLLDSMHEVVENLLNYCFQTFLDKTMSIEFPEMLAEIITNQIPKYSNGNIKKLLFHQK
Chain of Cytochrome P450 2C9 (Homo sapiens) (P11712 whole entry, looked up): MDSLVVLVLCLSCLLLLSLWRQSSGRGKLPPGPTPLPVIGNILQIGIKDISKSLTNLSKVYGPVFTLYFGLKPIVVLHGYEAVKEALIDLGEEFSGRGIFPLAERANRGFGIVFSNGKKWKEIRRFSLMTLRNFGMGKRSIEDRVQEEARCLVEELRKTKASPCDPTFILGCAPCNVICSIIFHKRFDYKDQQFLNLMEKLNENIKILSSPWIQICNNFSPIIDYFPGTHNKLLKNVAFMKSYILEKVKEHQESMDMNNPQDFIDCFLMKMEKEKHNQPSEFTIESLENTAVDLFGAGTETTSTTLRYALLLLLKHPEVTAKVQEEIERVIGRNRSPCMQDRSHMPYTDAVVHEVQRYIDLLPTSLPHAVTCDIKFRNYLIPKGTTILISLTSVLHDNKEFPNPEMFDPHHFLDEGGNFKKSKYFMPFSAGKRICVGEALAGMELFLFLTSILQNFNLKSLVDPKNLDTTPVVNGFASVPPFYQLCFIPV
Chain of Cytochrome P450 3A4 (Homo sapiens) (P08684 whole entry, looked up): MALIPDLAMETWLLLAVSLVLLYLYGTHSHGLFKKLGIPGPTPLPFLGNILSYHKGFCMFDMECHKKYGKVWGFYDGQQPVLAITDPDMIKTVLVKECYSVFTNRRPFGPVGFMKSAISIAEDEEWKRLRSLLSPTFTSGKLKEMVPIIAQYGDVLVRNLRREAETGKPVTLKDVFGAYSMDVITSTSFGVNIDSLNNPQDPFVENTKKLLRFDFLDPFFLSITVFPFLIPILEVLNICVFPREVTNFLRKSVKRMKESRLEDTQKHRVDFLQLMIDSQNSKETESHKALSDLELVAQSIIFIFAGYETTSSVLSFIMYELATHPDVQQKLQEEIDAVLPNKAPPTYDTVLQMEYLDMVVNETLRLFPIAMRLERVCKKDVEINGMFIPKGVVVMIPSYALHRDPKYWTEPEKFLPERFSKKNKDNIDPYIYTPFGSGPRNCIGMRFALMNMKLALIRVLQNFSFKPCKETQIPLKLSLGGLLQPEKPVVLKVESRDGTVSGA

| SMILES | Potency [1] [µM] | activity change, negative = inhibition [2] [%] | activity change, negative = inhibition [3] [%] | activity, negative = inhibition [4] [%] | Potency [5] [µM] | Potency [6] [µM] | Potency [7] | Potency [8] | activation [9] [%] | Potency [10] | Potency [11] | outcome [12] | outcome [13] |
| --- | --- | --- | --- | --- | --- | --- | --- | --- | --- | --- | --- | --- | --- |
| O=S(=O)(O)c1ccc2c(N=Nc3c(O)ccc4ccccc34)cccc2c1 | > 11.4 | -13.3 | -11.8 | -5.48 | > 46 | > 9.22 | inactive | – | – | – | – | – | – |
| CS(=O)(=O)c1ccc(/C=N\NC(N)=S)cc1 | > 11.4 | 2.65 | 1.52 | -2.81 | > 46 | > 9.22 | inactive | – | – | – | – | – | – |
| OCCCSCCO | > 11.4 | 5.52 | 7.44 | -0.432 | > 46 | > 9.22 | inactive | inactive | 7.65 | – | – | – | – |
| OCCCNCc1ccncc1 | > 11.4 | -2.93 | 5.43 | -6.9 | > 46 | > 9.22 | inactive | inactive | 1.84 | – | – | – | – |
| O=C(O)[C@@H]1[C@@H](C(=O)Nc2ncccn2)[C@@H]2C=C[C@@H]1O2 | > 11.4 | -0.979 | 0.85 | 9.29 | > 46 | > 9.22 | inactive | inactive | 18.9 | – | – | – | – |
| CC(C)(CCc1nc2ccccc2[nH]1)C(=O)O | > 11.4 | -7.34 | 6.77 | 1.19 | > 46 | > 9.22 | inactive | – | – | inactive | – | – | – |
| Cc1ccc(N=Nc2c(O)c(S(=O)(=O)O)cc3cc(S(=O)(=O)O)ccc23)c(C)c1 | > 11.4 | 19.9 | 10.1 | -2.41 | > 46 | > 9.22 | inactive | – | – | – | – | – | – |
| Cn1c(=O)c2[nH]c(CCNC(=O)c3ccccc3)nc2n(C)c1=O | > 11.4 | 5.92 | 10.4 | 3.06 | > 46 | > 9.22 | inactive | inactive | 8.28 | – | – | – | – |
| O=c1[nH][nH]c(=S)c(=O)[nH]1 | > 11.4 | -2.98 | 12.7 | 3.19 | > 46 | > 9.22 | inactive | inactive | 5.24 | – | – | – | – |
| O=C(O)CCNCC(=O)O | > 11.4 | 2.01 | 0.769 | -2.35 | > 46 | > 9.22 | inactive | – | – | – | – | – | – |
| CC(C)(CO)N1CCN(C(=S)Nc2ccccc2)CC1 | > 11.4 | 7.77 | 17.5 | -2.59 | > 46 | > 9.22 | inactive | inactive | 10 | – | – | – | – |
| CS(=O)(=O)Nc1cccc(-c2nc(NCc3cccnc3)c3ccccc3n2)c1 | > 11.4 | -19.8 | 23.6 | -19.5 | > 46 | > 46 | – | inactive | – | – | 2 µM (active) | inactive | inactive |
| O[C@@H](COc1cccc2ccccc12)CN1CCOCC1 | > 11.4 | 3.83 | 4.33 | 3.7 | > 46 | > 9.22 | inactive | inactive | 3.28 | – | – | – | – |
| N[C@@H](CCCCO)C(=O)O | > 11.4 | 4.11 | -3.02 | -3.96 | > 46 | > 9.22 | inactive | – | – | – | – | – | – |
| O=C1c2ccccc2C(=O)c2c(Nc3cc4c5c(ccc6c7ccc8c9c(cc(Nc%10cccc%11c%10C(=O)c%10ccccc%10C%11=O)c(c3c56)c97)-c3ccccc3C8=O)C(=O)c3ccccc3-4)cccc21 | > 11.4 | 11.6 | 22.7 | 11.5 | > 46 | > 9.22 | inactive | – | – | – | – | – | – |
